# High-throughput results (PubChem BioAssay)
# USP8 inh: inhibitors of human USP8 deubiquitinase; Ubiquitin carboxyl-terminal hydrolase 8 (Homo sapiens), P40818; inhibition, % at 20 µM; actives 4.2% (n = 47,000); purified USP8, Ub-rhodamine cleavage fluorescence, 30 min
# USP10 block: inhibitors of human USP10 deubiquitinase | Ubiquitin carboxyl-terminal hydrolase 10 (Homo sapiens), Q14694 | purified USP10, Ub-rhodamine fluorescence, 60 min | inhibition, % at 20 µM | actives 1.1% (n = 47,000)
# UCHL1 inh: inhibitors of human UCHL1 deubiquitinase. Ubiquitin carboxyl-terminal hydrolase isozyme L1 (Homo sapiens), P09936. purified UCHL1, Ub-rhodamine cleavage fluorescence. inhibition, % at 20 µM. actives 0.2% (n = 47,000)
# OTUD3 inh: inhibitors of human OTUD3 deubiquitinase. OTU domain-containing protein 3 (Homo sapiens), Q5T2D3. actives 0.7% (n = 47,000). AID 1645858, 2021. inhibition, % at 25 µM. purified OTUD3, Ub-rhodamine fluorescence, 2 h
# Target sequence (Q5T2D3 whole entry, looked up, the tested form may be a part): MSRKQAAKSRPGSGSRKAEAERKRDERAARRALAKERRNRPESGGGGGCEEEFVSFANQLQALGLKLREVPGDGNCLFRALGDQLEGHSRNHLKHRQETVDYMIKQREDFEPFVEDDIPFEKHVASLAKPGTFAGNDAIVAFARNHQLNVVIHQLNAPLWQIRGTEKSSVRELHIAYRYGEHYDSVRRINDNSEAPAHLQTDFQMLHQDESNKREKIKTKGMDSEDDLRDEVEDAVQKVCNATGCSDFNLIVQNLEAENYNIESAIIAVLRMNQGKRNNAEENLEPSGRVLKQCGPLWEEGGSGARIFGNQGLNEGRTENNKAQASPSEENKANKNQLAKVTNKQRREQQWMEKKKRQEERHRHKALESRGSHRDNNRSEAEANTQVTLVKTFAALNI
# USP7 inh: inhibitors of human USP7 deubiquitinase | Ubiquitin carboxyl-terminal hydrolase 7 (Homo sapiens), Q93009 | purified USP7, Ub-rhodamine cleavage fluorescence | inhibition, % at 20 µM | actives 0.3% (n = 47,000)
# * hit, by the source's call. Most compounds without a hit are left out; they make up all but 5% or so of the library. Cut-off read from the data, not from the text of the source: active = inhibition above about 30%; inactive = the rest.
SMILES,USP8 inh,USP10 block,UCHL1 inh,OTUD3 inh,USP7 inh
Cc1c(C(=O)NCC(F)(F)F)nnn1-c1cccc2c1CCN(C1CCOCC1)C2,-7,-7,-11,-34,-13
CCc1ccc(NC(=O)C(C)c2c(C)n[nH]c2C)cc1 (stereo not drawn),-6,-2,0,-9,0
CN1C(=O)COc2cc(-c3noc(C(=O)NCc4ccccc4)n3)ccc21,10,0,4,15,3
O=C1CCSc2ccc(S(=O)(=O)CCC(=O)N3CCc4ccccc4C3)cc2N1,-1,-1,0,10,-1
Cc1ccc(CNC(=O)c2cc3occc3c(Nc3ccccc3)n2)cc1,57*,-1,-4,-16,-6
Cc1cccc(NC(=O)Cn2cnc3c(c(C)c(C)n3-c3ccccc3)c2=O)c1,0,-1,1,0,0
CCOC(=O)N1CCN(C(=O)[C@H]2[C@@H]3C[C@@H]4[C@H]2C(=O)O[C@@H]4C3)CC1,17,2,0,8,7
C=C(NC(=O)c1csc(-c2nc3c(cc2O)-c2nc(cs2)C(=O)NC(C(C)O)C(=O)N/C(=C\C)c2nc(cs2)C(=O)NC2CC(O)C(=O)OCc4cccc5[nH]c(c(C)c45)C(=O)SCC(NC(=O)c4csc2n4)c2nc-3cs2)n1)C(N)=O (stereo not drawn),-14,-11,1,-12,-1
Cc1ccc(C(O)Cn2cc(C(=O)Nc3ccccc3)nn2)cc1 (stereo not drawn),21,10,2,9,8
O=C(Nc1ccc2ccccc2c1)C(=O)C1C(=O)Nc2ccccc21 (stereo not drawn),62*,7,2,-13,3
Cn1c(COc2ccccc2)nnc1SCc1cc(=O)c2cc(Cl)ccc2[nH]1,33*,10,-2,-5,-4
Cc1ccc(S(=O)(=O)Nc2ccc3[nH]cc(Cl)c3c2)cc1,42*,9,7,13,14
CC(C)CC1Nc2ccc(C(=O)N3CCN(c4ccccn4)CC3)cc2NC1=O (stereo not drawn),53*,4,5,14,8
O=C1[C@H]2Cc3c([nH]c4ccccc34)C(c3cccc4ccccc34)N2C(=O)CN1Cc1ccccc1F (stereo partly drawn),-3,-8,-8,-17,-1
O=c1[nH]c2c(cc1CNCc1cccnc1)c(-c1cccc(F)c1)nn2-c1ccccc1,68*,-4,-3,-16,-4
Cc1nn(-c2ccc(Cl)cc2)c2[nH]c(=O)c(CNc3ccc4c(c3)OCCO4)cc12,80*,18,11,-39,30
O=C(Nc1cccnc1)C1c2ccccc2C(=O)N(c2ccccc2)C12CCCCC2 (stereo not drawn),49*,31*,0,2,10
N#Cc1ccc(C(=O)Nc2cc(-c3ccccn3)no2)cc1,3,1,2,1,4
CCc1ccc(NS(=O)(=O)c2cc3n(c2)CCCN(C)C3=O)cc1,10,1,2,7,6
Cn1c2ccccc2c(=O)c2c(=O)n(Cc3ccco3)c(C3CCCCC3)nc21,30*,-2,2,8,3
COc1ccc(-c2[nH]nc3c2C(c2ccc(O)c(OC)c2)CC(=O)O3)cc1 (stereo not drawn),-38,0,-2,-3,-7
Cc1ccc(NC(=O)CNC(=O)c2cc3ccccc3o2)cc1,-7,14,1,-2,3
Cc1c(C)n(-c2ccccc2)c2ncn(CC(=O)NCc3ccccc3F)c(=O)c12,34*,17,5,0,10
Cc1ccc2c(c1)c(=O)c(C(=O)c1ccccc1)cn2CC(=O)Nc1ccc(C)c(Cl)c1,59*,15,5,8,18
Fc1ccccc1-c1nnc2c(C(F)(F)F)nc3ccccc3n12,-11,1,3,15,0
O=C(CSc1nnc2c3ccccc3nc(-c3ccco3)n12)N1CCCc2ccccc21,34*,48*,-2,-27,1
CCc1nc(SCc2cccc(F)c2)c2oc3ccccc3c2n1,3,6,5,24,5
N#Cc1ccc(-c2ccc(OCC(=O)Nc3ccc4c(c3)CCC4)cc2)cc1,36*,20,2,42*,11
COc1cc(CO)cc2c1C(=O)c1c(O)cc(O)cc1C2=O,5,3,3,0,5
O=c1[nH]cccc1NS(=O)(=O)c1ccc(F)cc1,93*,-1,26,-9,-54
